What all share (set-up): scale not given: direction of the effect not stated beside the values
For experiment [1], the target named is Protein translocase subunit SecA (Escherichia coli (strain K12)) (UniProt P10408). The experiment can be described thus: Assay to Identify E. coli SecA ATPase Inhibitors. Type of experiment: functional. The settings on record: 30 µM.
The target in experiment [2] is T1, Ubiquitin-activating enzyme e1, putative (Leishmania donovani (strain BPK282A1)) (UniProt E9BSI1).
T1 sequence (whole entry): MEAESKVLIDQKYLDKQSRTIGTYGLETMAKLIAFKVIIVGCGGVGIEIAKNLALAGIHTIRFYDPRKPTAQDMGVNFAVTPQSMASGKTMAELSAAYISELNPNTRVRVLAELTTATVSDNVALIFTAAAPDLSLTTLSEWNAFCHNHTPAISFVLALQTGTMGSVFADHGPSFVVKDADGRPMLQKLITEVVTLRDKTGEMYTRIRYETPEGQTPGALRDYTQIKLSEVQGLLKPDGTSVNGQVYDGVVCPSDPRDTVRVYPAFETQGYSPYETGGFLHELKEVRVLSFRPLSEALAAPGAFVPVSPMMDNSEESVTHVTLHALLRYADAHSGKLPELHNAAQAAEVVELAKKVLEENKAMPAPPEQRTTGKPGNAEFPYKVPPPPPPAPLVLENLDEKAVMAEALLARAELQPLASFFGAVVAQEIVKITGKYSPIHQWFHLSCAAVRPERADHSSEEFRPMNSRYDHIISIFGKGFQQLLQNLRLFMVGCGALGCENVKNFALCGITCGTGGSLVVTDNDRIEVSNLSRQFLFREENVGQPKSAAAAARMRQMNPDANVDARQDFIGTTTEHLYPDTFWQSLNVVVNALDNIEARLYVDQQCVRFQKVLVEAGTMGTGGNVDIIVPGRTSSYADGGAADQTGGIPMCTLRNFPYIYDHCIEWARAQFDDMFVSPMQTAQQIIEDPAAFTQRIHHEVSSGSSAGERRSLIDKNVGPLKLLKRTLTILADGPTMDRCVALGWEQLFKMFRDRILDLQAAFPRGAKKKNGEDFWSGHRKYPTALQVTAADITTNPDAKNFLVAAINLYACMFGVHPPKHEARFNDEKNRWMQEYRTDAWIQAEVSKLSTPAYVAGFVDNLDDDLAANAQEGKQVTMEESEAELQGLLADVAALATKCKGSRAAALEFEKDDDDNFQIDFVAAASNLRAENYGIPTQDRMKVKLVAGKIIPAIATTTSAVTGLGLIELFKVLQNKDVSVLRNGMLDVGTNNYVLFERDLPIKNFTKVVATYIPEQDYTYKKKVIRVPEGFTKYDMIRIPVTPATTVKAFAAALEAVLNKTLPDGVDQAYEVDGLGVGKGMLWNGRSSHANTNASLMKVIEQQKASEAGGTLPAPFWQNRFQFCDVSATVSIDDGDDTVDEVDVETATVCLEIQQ
Nature of the experiment: Leishmania donovani Ubiquitin Activating Enzyme (LdE1). The format is functional. The note with it: 30 µM.

The target in experiment [3] is AMP-activated protein kinase, AMPK (Homo sapiens) (UniProt P54646+O43741+P54619+Q9UGJ0+Q9Y478+Q13131+Q9UGI9). Nature of the experiment: AMP-dependent Kinase enzyme assay. An in vitro enzyme assay that detects ADP turnover that is directly proportional to AMPK activity. This uses naive AMPK that is activated during the assay with MK-8722. Type of experiment: functional. The settings on record: 30 µM.

Experiment [4] concerns the target Sialic acid-binding Ig-like lectin 9 (Homo sapiens) (UniProt Q9Y336). The experiment can be described thus: Hs-Siglec9 ALPHAscreen SOP 20170721. The settings on record: 10 µM. (In general: Alpha assays give light when donor and acceptor beads are brought close together.)
The test system of the next experiment is Trypanosoma cruzi. Nature of the experiment: Trypanosoma cruzi phosphomannomutase and mannose-1-phosphate guanylyltransferase assay. The settings on record: 10 µM. The format is functional.
In experiment [5] the target is T2, Arginase-2, mitochondrial (Homo sapiens) (UniProt P78540).
T2 sequence (whole entry): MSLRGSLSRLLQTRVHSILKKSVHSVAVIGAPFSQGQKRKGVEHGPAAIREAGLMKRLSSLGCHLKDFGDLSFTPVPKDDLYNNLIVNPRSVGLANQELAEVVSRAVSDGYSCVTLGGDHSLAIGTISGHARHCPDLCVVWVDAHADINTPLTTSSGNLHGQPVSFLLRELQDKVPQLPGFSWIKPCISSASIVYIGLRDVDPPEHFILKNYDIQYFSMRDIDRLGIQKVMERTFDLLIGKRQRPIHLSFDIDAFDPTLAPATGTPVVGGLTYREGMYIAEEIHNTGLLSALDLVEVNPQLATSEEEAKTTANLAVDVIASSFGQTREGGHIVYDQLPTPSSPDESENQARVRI
The experiment can be described thus: in vitro enzyme assay to detect the production of urea directly proportional to the activity of Arginase II. Note: in the data most compounds retested in dose-response had high values. Type of experiment: functional. The note with it: 33.3 µM.

Experiment [6] concerns the target T3, Proteasome subunit beta (Trypanosoma cruzi) (UniProt O96673).
T3 sequence (whole entry): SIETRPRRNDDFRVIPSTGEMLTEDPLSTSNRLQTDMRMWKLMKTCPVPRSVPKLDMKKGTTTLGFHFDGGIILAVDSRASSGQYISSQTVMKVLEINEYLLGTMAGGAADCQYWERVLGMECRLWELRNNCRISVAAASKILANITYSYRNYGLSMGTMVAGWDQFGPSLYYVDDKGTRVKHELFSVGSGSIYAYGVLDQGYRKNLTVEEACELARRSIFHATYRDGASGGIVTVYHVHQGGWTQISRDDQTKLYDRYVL
Nature of the experiment: Trypanosoma cruzi proteasome chymotrypsin-like activity (TcProtChymo) assay. Note: in the data most compounds retested in dose-response had high values. The settings on record: 9.37 µM. Type of experiment: functional.

For a further experiment, the species on record is Homo sapiens. The experiment can be described thus: To identify inhibition of the IFN signalling (Jak-Stat) pathway via expression of an eGFP reporter gene under the control of an IFN-stimulated response element (ISRE) containing MxA promoter. The note with it: 30 µM. Type of experiment: functional. In general terms: A reporter such as luciferase makes a cellular process visible.

Experiment [7] deals with T4, Tyrosyl-tRNA synthetase, putative (Trypanosoma cruzi (strain CL Brener)) (UniProt Q4DSP6).
T4 sequence (whole entry): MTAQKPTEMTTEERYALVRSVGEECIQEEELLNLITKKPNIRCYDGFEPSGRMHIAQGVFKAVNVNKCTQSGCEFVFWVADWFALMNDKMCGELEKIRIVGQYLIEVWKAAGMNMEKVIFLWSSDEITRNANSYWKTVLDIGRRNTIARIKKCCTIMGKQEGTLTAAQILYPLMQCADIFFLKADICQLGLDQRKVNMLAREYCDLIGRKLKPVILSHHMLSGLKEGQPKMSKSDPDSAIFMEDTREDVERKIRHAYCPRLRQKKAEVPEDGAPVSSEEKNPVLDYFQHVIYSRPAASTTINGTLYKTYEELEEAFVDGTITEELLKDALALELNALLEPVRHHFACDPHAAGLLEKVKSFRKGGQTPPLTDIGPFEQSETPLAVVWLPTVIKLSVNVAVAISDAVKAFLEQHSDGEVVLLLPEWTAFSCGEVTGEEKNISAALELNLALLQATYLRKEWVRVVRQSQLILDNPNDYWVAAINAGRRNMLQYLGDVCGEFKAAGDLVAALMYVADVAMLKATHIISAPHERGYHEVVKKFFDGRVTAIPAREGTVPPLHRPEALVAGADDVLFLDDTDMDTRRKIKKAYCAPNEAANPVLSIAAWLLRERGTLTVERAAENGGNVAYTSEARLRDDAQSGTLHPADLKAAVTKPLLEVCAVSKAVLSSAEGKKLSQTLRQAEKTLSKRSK
Nature of the experiment: Trypanosoma cruzi tyrosyl tRNA synthetase (TcYRS) _High Tyrosine SOP. Note: in the data most compounds retested in dose-response had high values. The format is functional. The settings on record: 30 µM.

Experiment [8] deals with T4, Tyrosyl-tRNA synthetase, putative (Trypanosoma cruzi (strain CL Brener)). The experiment can be described thus: Trypanosoma cruzi tyrosyl tRNA synthetase (TcYRS) SOP. The note with it: 30 µM. Type of experiment: functional.
The target in experiment [9] is Chromo domain-containing protein 1 (Saccharomyces cerevisiae (strain ATCC 204508 / S288c) (Baker's yeast)) (UniProt P32657). Nature of the experiment: ScCHD-1 Enzyme Inhibition Assay. Note: in the data most compounds retested in dose-response had high values. Type of experiment: functional. The note with it: 30 µM.
The next experiment concerns N/A. The experiment can be described thus: Trypanosoma cruzi proteasome luciferase counter-screen. The format is functional. The note with it: 9.37 µM. For orientation: Counterscreens check selectivity or assay interference.

Values joined by “and” are separate entries in the source; they are usually repeats but may differ in a detail not shown here. Equal entries are not always repeated. For part of these data: Results with a measured potency or affinity are listed apart.

Chain of Protein translocase subunit SecA (Escherichia coli (strain K12)) (P10408 whole entry): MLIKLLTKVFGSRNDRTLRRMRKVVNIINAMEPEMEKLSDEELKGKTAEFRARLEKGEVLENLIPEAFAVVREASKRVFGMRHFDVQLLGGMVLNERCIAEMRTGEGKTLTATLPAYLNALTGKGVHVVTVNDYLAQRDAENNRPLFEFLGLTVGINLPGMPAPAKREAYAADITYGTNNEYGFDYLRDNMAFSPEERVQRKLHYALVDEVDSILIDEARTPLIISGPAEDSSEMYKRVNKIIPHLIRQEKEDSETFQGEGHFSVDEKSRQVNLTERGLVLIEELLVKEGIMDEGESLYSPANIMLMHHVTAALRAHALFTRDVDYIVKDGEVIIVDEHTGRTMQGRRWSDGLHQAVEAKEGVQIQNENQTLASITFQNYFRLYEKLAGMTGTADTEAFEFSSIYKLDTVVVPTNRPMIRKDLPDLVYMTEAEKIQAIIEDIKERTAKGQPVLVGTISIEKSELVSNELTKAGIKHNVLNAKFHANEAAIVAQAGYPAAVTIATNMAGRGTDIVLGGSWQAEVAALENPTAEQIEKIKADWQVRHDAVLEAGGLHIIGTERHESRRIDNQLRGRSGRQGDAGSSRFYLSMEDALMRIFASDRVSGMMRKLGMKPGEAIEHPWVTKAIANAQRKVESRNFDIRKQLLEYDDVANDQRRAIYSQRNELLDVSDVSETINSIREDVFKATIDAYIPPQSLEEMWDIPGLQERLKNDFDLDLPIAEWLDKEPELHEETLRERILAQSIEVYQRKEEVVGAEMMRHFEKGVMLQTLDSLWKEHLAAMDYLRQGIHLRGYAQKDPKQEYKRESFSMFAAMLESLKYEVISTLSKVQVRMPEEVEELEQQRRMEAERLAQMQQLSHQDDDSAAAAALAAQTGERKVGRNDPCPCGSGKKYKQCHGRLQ
Chain of Chromo domain-containing protein 1 (Saccharomyces cerevisiae (strain ATCC 204508 / S288c) (Baker's yeast)) (P32657 whole entry, the tested form may be a part): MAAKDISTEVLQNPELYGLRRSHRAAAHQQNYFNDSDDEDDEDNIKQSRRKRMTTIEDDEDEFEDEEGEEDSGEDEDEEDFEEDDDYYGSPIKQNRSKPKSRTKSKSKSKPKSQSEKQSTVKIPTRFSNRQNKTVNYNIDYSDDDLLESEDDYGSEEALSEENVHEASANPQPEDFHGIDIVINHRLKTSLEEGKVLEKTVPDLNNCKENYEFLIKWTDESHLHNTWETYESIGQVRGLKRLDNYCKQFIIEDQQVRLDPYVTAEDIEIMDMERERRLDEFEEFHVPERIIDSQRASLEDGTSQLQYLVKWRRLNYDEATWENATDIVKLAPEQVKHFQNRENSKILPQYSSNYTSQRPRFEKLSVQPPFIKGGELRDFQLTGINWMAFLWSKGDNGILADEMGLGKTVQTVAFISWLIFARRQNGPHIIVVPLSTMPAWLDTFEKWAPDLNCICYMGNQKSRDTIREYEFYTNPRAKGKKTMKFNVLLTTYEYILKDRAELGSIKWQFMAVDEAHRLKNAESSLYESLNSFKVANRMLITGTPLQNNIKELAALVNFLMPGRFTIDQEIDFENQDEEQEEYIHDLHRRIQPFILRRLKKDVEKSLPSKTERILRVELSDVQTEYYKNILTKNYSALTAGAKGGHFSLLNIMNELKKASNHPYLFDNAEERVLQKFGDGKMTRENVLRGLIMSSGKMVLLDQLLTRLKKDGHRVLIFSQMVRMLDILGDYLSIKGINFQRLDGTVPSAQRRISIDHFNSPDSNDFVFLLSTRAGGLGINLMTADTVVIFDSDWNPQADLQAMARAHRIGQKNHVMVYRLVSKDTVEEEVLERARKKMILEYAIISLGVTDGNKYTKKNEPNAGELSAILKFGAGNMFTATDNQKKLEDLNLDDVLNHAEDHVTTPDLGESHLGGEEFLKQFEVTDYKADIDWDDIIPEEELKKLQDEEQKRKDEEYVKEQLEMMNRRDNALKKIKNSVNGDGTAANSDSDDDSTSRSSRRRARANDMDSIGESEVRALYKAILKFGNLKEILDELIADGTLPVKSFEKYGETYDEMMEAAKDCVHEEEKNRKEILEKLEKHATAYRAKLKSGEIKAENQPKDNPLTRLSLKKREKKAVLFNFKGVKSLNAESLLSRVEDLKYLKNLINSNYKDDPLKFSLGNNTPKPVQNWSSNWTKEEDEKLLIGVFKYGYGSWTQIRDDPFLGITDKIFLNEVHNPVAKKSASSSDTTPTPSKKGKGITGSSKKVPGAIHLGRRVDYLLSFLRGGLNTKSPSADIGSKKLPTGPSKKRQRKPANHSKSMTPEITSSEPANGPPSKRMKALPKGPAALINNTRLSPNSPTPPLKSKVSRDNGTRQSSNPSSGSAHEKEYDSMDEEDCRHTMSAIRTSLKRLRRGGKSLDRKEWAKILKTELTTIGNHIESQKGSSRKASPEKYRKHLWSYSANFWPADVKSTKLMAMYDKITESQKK
Chain of Sialic acid-binding Ig-like lectin 9 (Homo sapiens) (Q9Y336 whole entry): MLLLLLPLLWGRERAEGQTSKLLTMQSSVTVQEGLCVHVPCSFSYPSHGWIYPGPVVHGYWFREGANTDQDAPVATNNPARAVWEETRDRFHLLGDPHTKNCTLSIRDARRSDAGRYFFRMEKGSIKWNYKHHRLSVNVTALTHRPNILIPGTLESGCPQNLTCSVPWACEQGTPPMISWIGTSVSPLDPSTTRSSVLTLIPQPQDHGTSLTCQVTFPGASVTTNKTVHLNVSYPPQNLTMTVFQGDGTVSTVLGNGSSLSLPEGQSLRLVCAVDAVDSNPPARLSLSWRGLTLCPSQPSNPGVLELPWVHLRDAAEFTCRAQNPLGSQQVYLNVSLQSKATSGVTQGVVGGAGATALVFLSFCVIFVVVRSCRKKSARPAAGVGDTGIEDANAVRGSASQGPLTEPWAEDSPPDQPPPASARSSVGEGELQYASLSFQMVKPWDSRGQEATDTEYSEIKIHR

`CCNC(c1cccnc1)c1ccc(F)c(F)c1` (stereo unspecified): the Percent Effect is -1.6% in [1]; -1.27% in experiment [2]; 6.62% in experiment [3]; 2.25% in experiment [4]; -0.923% in the experiment on Trypanosoma cruzi; 4.09% in [5]. Further, the Percent Effect is 5.66% in experiment [6]; 5.14% in the experiment filed under Homo sapiens; 1.04% in experiment [7]; -5.06% in experiment [8]; -14.2% in [9].

Turning to `O=C(NCCCn1cccn1)C1(c2ccc(F)cc2)CC1`, the Percent Effect in [1] worked out at 0.73%; in [2], 16.4%; in experiment [3] it was 0.361%; in experiment [4], 3.37%; with Trypanosoma cruzi, 3.72%; in [5], 10.4%. For the same molecule, the Percent Effect in experiment [6] was 8.87%; in the experiment filed under Homo sapiens, -5.73%; in experiment [7], 6.45%; in experiment [8], 12.5%; in experiment [9], -4.26%.

In the case of `O=C(c1ccncc1)N1CCC(c2nc(O)cc(-c3ccncc3)n2)C1` (stereo unspecified), the Percent Effect is -4.75% in experiment [1]; 21.3% in experiment [2]; 0.106% in [3]; -1.99% in experiment [4]; 0.984% in the experiment with Trypanosoma cruzi; -2.1% in experiment [5]. In addition, the Percent Effect was 6.33% and 4.26% with N/A; 4.05% in the experiment filed under Homo sapiens; 6.38% in experiment [7]; 14.1% in [8]; -6.07% in experiment [9].

Consider `Clc1ccc(OCCN2CCN(CCn3cncn3)CC2)cc1`, for which the Percent Effect in [1] is -0.515%; in experiment [2], -5.41%; in [3], -3.56%; in [4] it was 26.8%; with Trypanosoma cruzi it was 8.69%; in experiment [5] it was -2.86%. Moreover, the Percent Effect in experiment [6] is 4.48%; in the experiment filed under Homo sapiens it was 13.3%; in [7], 1.59%; in experiment [8], 14.6%; in [9] it was -8.8%.

`COc1c(CNC2CCN(C(=O)C3CC3)CC2)c(C(C)C)nn1C`: the Percent Effect is -4.71% in experiment [1]; 21.1% in experiment [2]; -4.53% in [3]; -2.41% in [4]; -4.95% in the experiment on Trypanosoma cruzi; 1.44% in experiment [5]. The Percent Effect was -0.0846% in [6]; 15.4% in the experiment filed under Homo sapiens; 6.4% in [7]; 18.5% in [8]; -3.47% in [9].

On to `CNc1cc2c(nn1)CCN(C(=O)c1cccc3c1OCO3)C2`, for which the Percent Effect in experiment [1] was -5.03%; in [2], 5.2%; in experiment [3], -9.97%; in [4], 7.76%; in the experiment on Trypanosoma cruzi, 3.75%; in experiment [5] it was 2.49%. Further, the Percent Effect in [6] is -5.07%; in the experiment filed under Homo sapiens, -5.98%; in experiment [7], 4.85%; in [8], 7.32%; in experiment [9], -2.55%.

Values taken from ChEMBL document CHEMBL3988442, “University of Dundee, Small-Polar-MMV Screening Library” (2021).
